TDP1 cell CPT – growth inhibition of DT40 Tdp1-/-;hTDP1 cells with camptothecin (screen for TDP1 inhibitors) | chicken DT40 Tdp1-/-;hTDP1 cells + 20 nM CPT, ATP luminescence, 48 h | Potency, µM (highest dose often 46.2 µM), actives largely listed as inhibitors | 420,000 compounds, 12% hits | AID 686979; also: nearly all actives have a fitted effect of over 55% in size
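Chicken DT40 Tdp1-/- cells stably complemented with human TDP1 were seeded at 400 cells/well in medium containing 20 nM camptothecin, exposed to pin-transferred compounds, and grown at 37 °C for at least 48 hr. Viability was read as ATP luminescence.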
TDP1 inh – blocks human tyrosyl-DNA phosphodiesterase 1. Q9NUW8. recombinant TDP1, AlphaScreen DNA substrate cleavage. Potency, µM (top dose mostly 130 µM), actives largely listed as inhibitors. 350,000 compounds, 0.28% hits. AID 485290; also: nearly all actives have a fitted effect of over 40% in size
Target sequence (Q9NUW8 whole entry, looked up): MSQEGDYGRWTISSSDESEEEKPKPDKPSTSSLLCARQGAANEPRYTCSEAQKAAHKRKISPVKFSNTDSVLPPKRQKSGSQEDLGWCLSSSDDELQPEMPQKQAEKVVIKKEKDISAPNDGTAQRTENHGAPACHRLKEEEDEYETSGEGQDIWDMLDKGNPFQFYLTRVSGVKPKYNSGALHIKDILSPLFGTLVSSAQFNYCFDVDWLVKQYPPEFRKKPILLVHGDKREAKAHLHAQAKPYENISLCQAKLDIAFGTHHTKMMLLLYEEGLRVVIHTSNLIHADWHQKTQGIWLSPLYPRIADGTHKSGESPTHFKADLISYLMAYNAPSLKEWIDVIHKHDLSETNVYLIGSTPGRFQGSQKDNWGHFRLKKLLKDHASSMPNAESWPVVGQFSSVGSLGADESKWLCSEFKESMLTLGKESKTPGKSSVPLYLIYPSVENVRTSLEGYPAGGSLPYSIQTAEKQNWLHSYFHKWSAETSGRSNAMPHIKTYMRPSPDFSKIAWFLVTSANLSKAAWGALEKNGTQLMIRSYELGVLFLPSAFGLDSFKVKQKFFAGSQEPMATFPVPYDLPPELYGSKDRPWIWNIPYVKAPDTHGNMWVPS
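Recombinant E. coli-expressed Tdp1 (1 nM) preincubated with compound 15 min at RT, then 5'-biotin/3'-phosphotyrosine-FITC DNA substrate (15 nM) added for 5 min. AlphaScreen beads (10 ug/ml) added, 10 min RT; tyrosine-FITC cleavage read as signal loss.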
DT40 TDP1 no CPT – qHTS for Inhibitors of human tyrosyl-DNA phosphodiesterase 1 (TDP1): qHTS in cells in absence of CPT. DT40 Tdp1-/- hTDP1 cells, no CPT, ATP luminescence, 48 h. Potency, µM (doses to about 46.2 µM), most hits filed as inhibitors. 420,000 compounds, 15% hits; also: nearly all actives have a fitted effect of over 55% in size
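Readout: luminescence from CellTiter-Glo after 30 min in the dark at RT. Cells: DT40 Tdp1-/- with stable hTDP1, 400/well. Exposure: compounds alone, ≥48 hr, 37 °C.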
TGFb inhibitor – inhibitors of TGF-b signaling | Potency, µM (series often up to 46.1 µM), hits mostly inhibitors | HepG2 CAGA-GFP TGF-b/SMAD3 reporter, GFP fluorescence, 18 h; TGF-beta stimulated, 500 pg/mL final | AID 588855 | 410,000 compounds, 1.2% hits; also: nearly all actives have a fitted effect of over 65% in size
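HEPG2 CAGA-GFP cells (1000/well, DMEM with 1% FBS) were pre-incubated 2 h at 37 degrees C, given compound by pin tool, then stimulated with TGF-beta at 500 pg/mL final for 18 h before per-cell GFP fluorescence imaging.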
HepG2 tox – counter-screen for TGF-b inhibitors: cytotoxicity in HepG2 cells | HepG2 CAGA-GFP viability, ATP luminescence, 18 h | Potency, µM (doses to about 46.1 µM), hits mostly cytotoxic | 410,000 compounds, 0.76% hits | AID 588856
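CellTiter-Glo luminescence gave cytotoxicity after 18 hours at 37 degrees C. The cells were HepG2 CAGA-GFP in 1% FBS DMEM, stimulated with 500 pg/mL TGF-beta after compound addition. %Activity was normalised to no-cell wells (complete cell-killing) and DMSO (no toxicity), and curves were fitted and classified.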
IL1B secr inh – inhibitors of inflammasome signaling (IL-1 beta secretion); activity change, % at 57.5 µM; AID 743279; 360,000 compounds, 4.7% hits; THP-1 LPS/ATP IL-1B secretion, AlphaLISA, 16 h; stronger effect = lower value; in the data active = activity change below about -50%; inconclusive = mostly about -30% to -49%
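THP-1 cells pretreated 1 hr with compounds (up to 57.5 uM final), then stimulated with LPS (250 ng/mL final) plus ATP (1.25 mM final); secreted IL-1B measured by AlphaLISA after 16 hr, decreased signal indicating inhibition.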
Hits are given with their value; i = inactive; ? = inconclusive; nt = no result shown; [ ] = another dose, or the depositor's remark. In the library only some 18% were active in any assay of this set; here they are far more common. Unless noted, calls follow the shape of the dose curve; as a rule, active = well fitted curve in the direction sought with a large enough effect; inconclusive = small, poorly fitted or top-dose-only effect, or another doubt; inactive = no such curve, though single readings can be large; an effect the other way counts as inactive or inconclusive.

SMILES	TDP1 cell CPT	TDP1 inh	DT40 TDP1 no CPT	TGFb inhibitor	HepG2 tox	IL1B secr inh
CN1CCN(c2ncnc3c2[nH]c2ccc(F)cc23)CC1	?	i	?	i	i	i
Cc1ccc(C(=O)NCc2ccncc2)cc1S(=O)(=O)N1CCCCC1	?	i	i	i	i	i
CCOC(=O)c1noc2ncnc(N3CCC(C)CC3)c12	?	i	i	?	i	nt
Cc1ccc(NC(=O)COC(=O)Cn2cnc3c2c(=O)n(C)c(=O)n3C)cc1	i	i	i	i	i	i
COC(=O)C1=C[C@@H](C(=O)OC)C2C3=C(C(=O)[C@@]2(CC(C)C)NC(=O)c2ccccc2)[C@H](C)n2c(=O)n(C)c(=O)n2[C@@H]3C1 (stereo partly specified)	nt	i	nt	?	i	nt
NS(=O)(=O)c1ccc(CCNS(=O)(=O)c2ccc(Cl)cc2)cc1	i	nt	i	i	i	i
CC(C)Oc1ccc(Cc2cnc(=S)[nH]c2N)cc1	i	i	?	i	i	i
C[C@H](CO)N1C[C@H](C)[C@H](CN(C)Cc2ccc(Oc3ccccc3)cc2)Oc2ccc(NC(=O)Nc3cccc4ccccc34)cc2CC1=O	?	i	?	?	i	i
C[C@H](NCc1c[nH]c2ccccc12)c1ccccc1	20.6µM	nt	?	?	i	i
Cc1ccccc1C1C(C#N)=C2N=C(N)c3c(sc4c3CCCCC4)N2C2=C1C(=O)CCC2 (stereo unspecified)	?	i	?	i	i	i
CN(C)/C=C/C(=O)/C=C/c1ccc(Cl)cc1	i	i	?	i	i	-100
CC[C@@H]1C/C=C\Cc2ccccc2[C@H](C(=O)C[C@@H](O)CC(C)=O)OC1=O	13µM	i	?	i	i	i
CSc1ccc2nnc(-c3ccc(C)cc3)n2n1	?	i	11µM	i	i	nt
CC[n+]1c(/C=C2/C=C(C)CC(C)(C)C2)sc2ccc(OC)cc21	2.3µM	i	1.2µM	?	i	-112
Cc1cc(C)n(CC(O)COc2ccc(Cl)cc2Cl)n1 (stereo unspecified)	?	nt	20.6µM	i	i	-51.7
CC(Oc1ccccc1)C(=O)NCC1Cc2cc(F)cc(-c3ccccn3)c2O1 (stereo unspecified)	i[9.04 µM]	nt	i	nt	nt	nt
NCCO/C=C/[C@H](N)C(=O)O	i	i	i	nt	nt	nt
CN[C@@H]1[C@H](O[C@@H]2O[C@H](CO)[C@@H](N)[C@H](O)[C@@H]2O)O[C@H]2C[C@@H](N)[C@@H](O[C@H]3[C@@H](O)[C@H](O)[C@H](N)C[C@@H]3N)O[C@H]2[C@H]1O	nt	i[21 µM]	nt	nt	nt	nt
COc1ccc(C(=O)C[n+]2cccc3cc(OC)ccc32)cc1	?	nt	21µM	i	i	i
COc1ccc(O)c(C(=O)c2cnc3nc4ccccc4n3c2)c1	15µM	i	21µM	i	i	i
Cc1ccc(N2CCN(Cc3nnc(-c4ccccc4F)o3)CC2)c(C)c1	?	i	?	i	i	nt
CSCCC(C(=O)NC1CCCC1)n1c(-c2ccncc2)nc2ccccc21 (stereo unspecified)	?	nt	i	nt	nt	i
Cc1ccc(NC(=O)c2c(C)oc3ncn(C)c(=O)c23)cc1F	?	i	18µM	i	i	nt
N#Cc1cccc(NC(=O)N2CCC3(CC2)CCN(C(=O)c2cccc(F)c2)CC3)c1	i	nt	i	nt	nt	nt
CC(C)(C)NC(=O)C1c2ccccc2OCC(=O)N1Cc1cccnc1 (stereo unspecified)	i	nt	i	nt	nt	i
SMILES	TDP1 cell CPT	TDP1 inh	DT40 TDP1 no CPT	TGFb inhibitor	HepG2 tox	IL1B secr inh
O=C1Nc2cc3c(cc2C1=O)sc1ccccc13	21µM	nt	29µM	i	i	nt
CC1Cc2ccccc2N1C(=O)CSc1ncc(-c2ccc(F)cc2)n1C (stereo unspecified)	?	i	?	i	i	-77
COc1ccc(C2=Nn3c(nnc3-c3ccco3)SC2)cc1OC	?	i	23µM	i	i	i
O=C(/C=C/c1cn(-c2ccccc2)nc1-c1cccnc1)N1CCCC1	8.2µM	i	7.3µM	i	i	i
COc1cc(-c2nnc(SCC(=O)N(C)C3CCCCC3)o2)cc(OC)c1OC	11.6µM	i	5.8µM	?	i	nt
Nc1nc(N2CCN(C/C=C/c3ccccc3)CC2)nc2ccccc12	21µM	i	?	i	i	i
O=C(CSc1nc(-c2ccco2)cc(C(F)(F)F)n1)Nc1cccnc1	?	i	20.6µM	i	i	i
Cc1oc(-c2ccccc2Cl)nc1CSc1nncn2c1cc1occc12	?	i	?	i	i	nt
Cc1nnc(Cc2ccccc2)c2n[nH]c(C)c12	0.73µM	nt	0.73µM	i	i	i
COc1ccc(CCN2C(=O)c3oc4ccc(F)cc4c(=O)c3C2c2ccc(C(C)(C)C)cc2)cc1 (stereo unspecified)	?	i	3.26µM	i	i	nt
CCOC(=O)c1cc(CC)sc1NC(=O)CN1CCN(C(=O)c2ccco2)CC1	?	i	i	i	i	i
O=C(Cn1ncc(Cl)c(Cl)c1=O)N1CCc2ccccc21	4.6µM	i	6.5µM	?	i	-109
CN(C)c1ccc(-c2n[nH]c(=S)n2-c2ccccc2)cc1	i	i	i	i	i	i
O=C(Nc1cccc(-c2csc(Nc3ccccc3)n2)c1)c1ccccc1	?	i	21µM	?	i	-61
CCCCCCN1C=C/C(=C\C=C(C#N)C#N)c2ccccc21	?	i	23µM	i	i	i
CCOc1ccc(S(=O)(=O)N2CCCC2)c2ccccc12	?	nt	?	i	i	i
CCCCCNC(=O)CCCCCn1c(=O)[nH]c2ccsc2c1=O	i	i	i	?	i	nt
Cc1sc(N)nc1-c1ccc(Oc2ccccc2)cc1	?	i	?	?	i	i
COc1cc(NC(=O)CSc2nc3nc(C)c(Cc4ccc(C)cc4)c(C)n3n2)cc(OC)c1	?	i	8.2µM	?	i	nt
Cc1ccc(NC(=S)N/N=C2\CCCCC2C)cc1 (stereo unspecified)	5.2µM	i	9.2µM	?	i	i
Cc1ccc2[nH]c(C(=O)N3CCC(C(N)=O)CC3)cc2c1	i	nt	i	i	i	i
Cc1c(C(=O)Nc2ccc(F)cc2)oc2ccc(S(=O)(=O)N3CC(C)CC(C)C3)cc12 (stereo unspecified)	18µM	i	15µM	?	i	i
Oc1cccc2cc(Nc3ccccc3)cnc12	nt	nt	nt	3.5µM	i	nt
Cc1ccc2[nH]c(=O)c3cc(C(=O)N4CCN(C(=O)c5ccco5)CC4)sc3c2c1	?	56µM	i	i	i	i
COCc1ccc(-c2c(-c3ccsc3)sc3ccccc23)cc1	i	nt	?	i	i	i
